Screening data: PubChem BioAssay, several laboratories
An excerpt weighted towards active compounds, which were near 5.4% of everything screened.
CSC inhib: cancer stem cell viability inhibitors, primary screen, luminescence; inhibition, % at 7.5 µM; cancer stem cell-like cells viability; 300,000 compounds, 1.1% hits; in the data active means inhibition above about 75%; inconclusive means no clear call, values can overlap the other calls; tested in HMLE shEcad cells
Beta apoptosis: inhibitors of cytokine-induced beta cell apoptosis, primary screen, luminescence; INS-1E cytokine-induced death, ATP luminescence, 48 h; percent of positive-control rescue, neutral wells zero; protection from apoptosis, % (concentration not given with the values); 300,000 compounds, 0.8% hits;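 active means Every replicate reaches about 75%, or at least half do and their mean reaches it too, limit read from the data; inconclusive means At least half of replicates reach the limit but their mean does not; inactive means Under half of replicates reach the limit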;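 further: 0% = cytokine-treated negative control wells and 100% = positive control rescue; higher means more ATP so stronger rescue from cytokine killing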
Mdm2 MdmX PPI: inhibitors of human Mdm2-MdmX association, primary screen, cell-based, luminescence, split luciferase, SaOS-2, uHTS. SaOS-2 split-luciferase Mdm2/MdmX complementation. inhibition, % at 8 µM. 330,000 compounds, 3% hits;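 active means inhibition of at least 50% at 8 µM in the primary screen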
Target sequence (O15151 whole entry, looked up): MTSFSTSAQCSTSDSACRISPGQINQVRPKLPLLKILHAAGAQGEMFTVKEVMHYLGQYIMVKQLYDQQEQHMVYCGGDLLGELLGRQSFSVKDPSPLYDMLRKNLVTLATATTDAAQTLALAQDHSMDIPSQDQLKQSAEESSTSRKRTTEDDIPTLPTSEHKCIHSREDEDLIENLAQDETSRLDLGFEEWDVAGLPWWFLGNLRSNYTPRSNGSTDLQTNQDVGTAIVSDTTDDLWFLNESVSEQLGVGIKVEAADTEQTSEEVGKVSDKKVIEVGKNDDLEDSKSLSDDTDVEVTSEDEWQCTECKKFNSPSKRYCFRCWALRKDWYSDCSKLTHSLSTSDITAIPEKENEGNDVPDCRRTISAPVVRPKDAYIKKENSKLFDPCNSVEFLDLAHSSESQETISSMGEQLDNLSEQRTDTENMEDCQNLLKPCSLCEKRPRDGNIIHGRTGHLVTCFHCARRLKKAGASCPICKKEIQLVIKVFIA
Target sequence (Q00987 whole entry, looked up): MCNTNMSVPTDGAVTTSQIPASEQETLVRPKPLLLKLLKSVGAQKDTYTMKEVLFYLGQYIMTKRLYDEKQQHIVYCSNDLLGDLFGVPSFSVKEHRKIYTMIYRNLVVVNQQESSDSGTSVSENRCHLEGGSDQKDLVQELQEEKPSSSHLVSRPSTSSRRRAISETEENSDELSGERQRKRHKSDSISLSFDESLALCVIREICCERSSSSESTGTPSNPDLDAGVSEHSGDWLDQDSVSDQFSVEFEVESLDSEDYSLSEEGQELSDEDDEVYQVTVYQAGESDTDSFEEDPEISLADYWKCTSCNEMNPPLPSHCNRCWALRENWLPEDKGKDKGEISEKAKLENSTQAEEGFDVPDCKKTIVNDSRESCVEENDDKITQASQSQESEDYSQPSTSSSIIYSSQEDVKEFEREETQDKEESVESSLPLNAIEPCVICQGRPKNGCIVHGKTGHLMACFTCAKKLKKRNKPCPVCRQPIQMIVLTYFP
Calb FLC: C. albicans growth inhibition with fluconazole, primary screen, CaCi-2 strain, Alamar Blue fluorescence; C. albicans CaCi-2 (fluconazole-resistant clinical isolate) + fluconazole, 48 h; growth inhibition, % (concentration not given with the values); 300,000 compounds, 0.57% hits; AID 1979, 2009;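 active means growth inhibition above about 58% in most replicates, limit read from the data, passing the limit was not always enough; inconclusive means exactly half the replicates above a set limit; inactive means most replicates below a set limit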;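 further: all wells also contain fluconazole at 8 µg/ml as a sub-toxic cotreatment; 0% = median of DMSO wells and 100% = median of geldanamycin control wells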
MPTP inh: mitochondrial permeability transition pore inhibitors, primary screen, biochemical, isolated mouse mitochondria, absorbance | Ca2+ swelling absorbance, 30 min | inhibition, % at 10 µM | 360,000 compounds, 1.4% hits | AID 602449, 2012;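 active means inhibition of 50% or more, scaled per plate between neutral and stimulator controls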;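 further: 0% = DMSO wells given calcium and 100% = 1 mM EGTA wells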
SKKanGAS inh: S. pyogenes SKKanGAS growth inhibitors in kanamycin, primary screen, streptokinase expression inhibitor project, SKKanGAS strain, BacTiter-Glo luminescence; 6 h; inhibition, % at 7.5 µM; 300,000 compounds, 1.3% hits; AID 1662, 2009;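 active means mean replicate score, as percent of positive control median, at least 50; inconclusive means mean below 50 but one replicate at or above 50; inactive means mean and every replicate below 50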;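 further: strain carries kanamycin resistance gene driven by streptokinase promoter and grows in 40 µg/ml kanamycin; loss of luminescence reflects streptokinase promoter inhibition or plain growth inhibition; 0% = median of DMSO wells and 100% = positive control at its reference dose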
Mdm2-MdmX conf: Mdm2-MdmX complex disruptors, retested hits, confirmation, luminescence, single concentration | Mdm2-MdmX binding, luminescent assay | inhibition, % at 8 µM | 10,000 compounds, 55% hits | shares compounds with Mdm2 MdmX PPI; in the data active means inhibition above about 40%
Full FLuc ctr: full-length luciferase signal inhibition, confirmation, counter-screen for Mdm2/MdmX interaction inhibitor project, cell-based, single concentration, SaOS-2. shares compounds with Mdm2 MdmX PPI. SaOS-2 full-length luciferase counterscreen, luminescence. inhibition, % at 8 µM. 6,200 compounds, 77% hits. AID 504607, 2011;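 active means mean inhibition at 8 µM reaching about 37%, which flags the compound as non-specific, limit read from the data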;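 further: p53-null SaOS-2 cells with luciferase driven by a doxycycline-inducible promoter; compound on cells about two nights before reading with doxycycline added after day one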
* hit, by the source's call; ? = inconclusive; . = no result given.

SMILES	CSC inhib	Beta apoptosis	Mdm2 MdmX PPI	Calb FLC	MPTP inh	SKKanGAS inh	Mdm2-MdmX conf	Full FLuc ctr
O=C(COc1ccccc1[N+](=O)[O-])Nc1ccc(NC(=O)c2cc3ccccc3o2)cc1	-2.5	-1.5	54.2*	-2.9	1.7	14.5	30.9	71.0*
O=S(=O)(c1ccc(Br)cc1)N1CCN(c2cc(-c3ccccc3)nc3ncnn23)CC1	-22.3	11.4	20.9	9.9	1.3	26.9	.	.
CCOc1ccccc1N(CC(=O)NC1CCCCC1)C(=O)CCC(=O)Nc1cc(C)ccn1	6.9	3.0	-33.9	-6.6	-0.4	4.0	.	.
CCOc1ccc(CNC(=O)C2CCN(c3nnc(C)c4c(C)n(-c5ccc(C)cc5)nc34)CC2)cc1	4.9	23.7	86.9*	-15.1	0.2	5.5	40.2*	39.8*
Cc1cc(C)n(-c2ccc(NC(=O)C3CCCCN3Cc3cccc4c3OCO4)cc2)n1 (stereo unspecified)	.	.	51.6*	-6.5	0.2	1.6	64.0*	74.8*
COc1ccc(OC)c(NC(=O)c2ccc(NC(C)=O)cc2)c1	-4.7	-5.5	22.1	-3.4	1.9	7.2	.	.
COC(=O)[C@]12CCCCC=C1N(Cc1ccco1)C(=O)[C@H](CC(=O)NCCC(C)C)C2	.	.	.	.	-0.3	.	.	.
COc1ccc(C(=O)N2CCN(c3ccc([N+](=O)[O-])c(-n4nc(C)cc4C)c3)CC2)cc1	-2.6	13.7	-29.9	-3.7	1.1	8.7	.	.
CCOc1ccc(NCc2cc3c(C(C)(C)C)nn(-c4ccccc4)c3[nH]c2=O)cc1	21.0	-16.3	95.8*	-12.5	3.8	-7.2	23.1	90.7*
CCC[C@@H](CN[C@@H](CNC)C(C)C)NCCCCc1ccccc1	23.1	10.3	97.1*	-13.7	1.0	4.4	90.6*	21.1
Cc1ccc(C)c(NC(=O)c2ccc3c(=O)n4c(nc3c2)CCC4)c1	-7.2	0.8	-19.0	.	-0.6	.	.	.
COc1ccc(S(=O)(=O)Nc2cc3c(C(C)=O)c(C)oc3c3ccccc23)cc1	68.9	.	66.5*	40.6	0.1	13.2	70.0*	80.1*
COCCCn1c(SCc2ccccc2)nc2cc(OC)c(OC)cc2c1=N	68.5	3.1	18.9	15.7	12.9	7.6	.	.
COc1ccc(C(=O)NC2CCCc3c2cnn3-c2cccc(C)c2C)o1 (stereo unspecified)	15.0	14.5	73.7*	-0.7	3.1	-0.3	48.4*	46.0*
O=C(Nc1ccc(F)cc1)c1ccc(Cn2cnnn2)cc1	-3.0	-1.1	13.3	3.4	-1.5	-1.8	.	.
Cc1cc(C)cc(NC(=S)N(Cc2ccc(Br)cc2)Cc2ccc(C(=O)O)cc2)c1	12.3	-1.7	9.3	61.9	-0.3	33.6	.	.
O=C1C(NS(=O)(=O)c2cccs2)=C(N2CCN(Cc3ccccc3)CC2)C(=O)c2ccccc21	12.6	46.8	41.2	20.0	3.8	27.3	.	.
CCN(CC)CCn1c(=N)n(CC(O)COc2ccccc2)c2ccccc21 (stereo unspecified)	-2.7	12.0	30.0	3.9	-0.4	0.7	.	.
CCn1c2ccccc2c2cnc(N=CN(C)C)c(C#N)c21	-6.8	-17.3	75.6*	25.4	-1.4	-0.8	87.2*	20.0
CN1CCC(N(C)C(=S)Nc2ccc(SC(F)F)cc2)CC1	10.7	-4.6	9.0	-23.1	3.1	-6.4	.	.
COCCCNCC#CCOc1ccc(OC)cc1	-29.3	-0.7	100.2*	-16.7	0.1	3.1	-0.7	.
COC(=O)c1[nH]c2ccc(Br)cc2c1NC(=O)C(C)N1CCN(C2CCCCC2)CC1 (stereo unspecified)	-1.9	-12.6	95.8*	.	-5.5	-3.5	33.8	4.8
O=C(/C=C/c1ccc([N+](=O)[O-])cc1)c1ccccc(=O)c1O	.	.	.	.	1.7	.	.	.
O=C(CNC(=O)c1ccccc1Br)N/N=C/c1ccccc1O	.	-0.1	14.4	19.2	-2.0	0.3	.	.
CCOC(=O)c1nc2ccccc2s1	-0.5	-2.7	12.9	-3.4	-14.8	1.0	.	.
